Here are results for twelve molecules from PubChem BioAssay (NCATS).

SMILES strings stand for the structures. Inconclusive results are not listed. A call without a number means that no potency is given here. Calls of active or inactive are those of the source. Calls follow the shape of the dose curve; as a rule, active = well fitted inhibition curve with a large enough effect; inconclusive = small, poorly fitted or top-dose-only effect; inactive = flat fitted curve, though single readings scatter.
Potency is read from the fitted curve at half-maximal effect.

The subject of the first experiment is Dd2. Nature of the experiment: qHTS profiling for inhibitors of Plasmodium falciparum proliferation (AID 504749). Also: nearly all actives have a fitted effect of over 60% in size. To be noted: P. falciparum in erythrocytes, SYBR Green DNA, 72 h; series mostly up to 12.8 µM. Put shortly: (§1)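 In a 72 h erythrocytic culture (37 C, humidified, 5% CO2) at 2.5% hematocrit and 0.3% starting parasitemia, compounds were tested; SYBR Green I in detergent lysis buffer stained parasite DNA overnight.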
Take `CCO[C@H]1O[C@@H]([C@H](COCc2ccccc2)OCc2ccccc2)[C@@H](OCc2ccccc2)[C@H]1O`: the Potency entry is “inactive”.

`COc1cc(N[C@@H](C)CCCN)c2ncccc2c1`: the Potency is 1410 nM (active).

Consider `C=Cc1c(C)c2cc3nc(cc4[nH]c(cc5nc(cc1[nH]2)C(C)=C5CCC(=O)O)c(CCC(=O)OC)c4C)[C@@]1(C)C3=CC=C(C(=O)OC)[C@H]1C(=O)OC` (tested in a mixture with another compound), for which the Potency is 2240 nM (active).

Regarding `O=C(OC[C@@H](O)CO)c1ccccc1Nc1ccnc2cc(Cl)ccc12`, the Potency entry is “inactive”.

With `CO[C@]1(NC(=O)[C@H](C(=O)O)c2ccc(O)cc2)C(=O)N2C(C(=O)O)=C(CSc3nnnn3C)CO[C@H]21`, the Potency result is “inactive”.

In the case of `COc1ccc2c(c1)N(C[C@@H](C)CN(C)C)c1ccccc1S2`, the Potency entry was “inactive”.

With `CCC(=O)[C@@]1(C)[C@H](C)C[C@@H]2[C@@H]3CCC4=CC(=O)C=C[C@@]4(C)[C@H]3[C@H](O)C[C@]21C`, the Potency entry is “inactive”.

As for `CCN(CC)[C@@H](C)CN1c2ccccc2Sc2ccccc21`, the Potency is 1260 nM (active).

As to `CC=C(/C(=C/C)c1ccc(O)cc1)c1ccc(O)cc1`, the Potency result was “inactive”.

In the case of `CC1(C)S[C@@H]2[C@H](NC(=O)[C@@H](N)c3ccccc3)C(=O)N2[C@H]1C(=O)O[C@H]1OC(=O)c2ccccc21`, the Potency result is “inactive”.

The next experiment has as its system ECU. Described as above. Conditions: P. falciparum in erythrocytes, SYBR Green DNA, 72 h; series mostly up to 12.8 µM. Put shortly:
as §1
On to `CCO[C@H]1O[C@@H]([C@H](COCc2ccccc2)OCc2ccccc2)[C@@H](OCc2ccccc2)[C@H]1O`, for which the Potency entry was “inactive”.

For the molecule `COc1cc(N[C@@H](C)CCCN)c2ncccc2c1`, the Potency was 1000 nM (active).

As to `C=Cc1c(C)c2cc3nc(cc4[nH]c(cc5nc(cc1[nH]2)C(C)=C5CCC(=O)O)c(CCC(=O)OC)c4C)[C@@]1(C)C3=CC=C(C(=O)OC)[C@H]1C(=O)OC` (tested in a mixture with another compound), the Potency was 3980 nM (active).

On to `O=C(OC[C@@H](O)CO)c1ccccc1Nc1ccnc2cc(Cl)ccc12`, for which the Potency entry is “inactive”.

On to `CO[C@]1(NC(=O)[C@H](C(=O)O)c2ccc(O)cc2)C(=O)N2C(C(=O)O)=C(CSc3nnnn3C)CO[C@H]21`, for which the Potency entry was “inactive”.

Regarding `COc1ccc2c(c1)N(C[C@@H](C)CN(C)C)c1ccccc1S2`, the Potency entry is “inactive”.

Regarding `CCC(=O)[C@@]1(C)[C@H](C)C[C@@H]2[C@@H]3CCC4=CC(=O)C=C[C@@]4(C)[C@H]3[C@H](O)C[C@]21C`, the Potency result is “inactive”.

Consider `CCC(C)(C)C(=O)O[C@@H]1C[C@H](C)C=C2C=C[C@H](C)[C@@H](CC[C@H]3C[C@@H](O)CC(=O)O3)[C@H]21`, for which the Potency entry was “inactive”.

Take `CC=C(/C(=C/C)c1ccc(O)cc1)c1ccc(O)cc1`: the Potency result was “inactive”.

Consider `CC1(C)S[C@@H]2[C@H](NC(=O)[C@@H](N)c3ccccc3)C(=O)N2[C@H]1C(=O)O[C@H]1OC(=O)c2ccccc21`, for which the Potency entry is “inactive”.

For a further experiment, the system named is FAB9. The description is as above. Conditions: P. falciparum in erythrocytes, SYBR Green DNA, 72 h; series mostly up to 12.8 µM. Put shortly: as §1
In the case of `CCO[C@H]1O[C@@H]([C@H](COCc2ccccc2)OCc2ccccc2)[C@@H](OCc2ccccc2)[C@H]1O`, the Potency entry is “inactive”.

On to `COc1cc(N[C@@H](C)CCCN)c2ncccc2c1`, for which the Potency was 891 nM (active).

In the case of `O=C(OC[C@@H](O)CO)c1ccccc1Nc1ccnc2cc(Cl)ccc12`, the Potency result is “inactive”.

With `CO[C@]1(NC(=O)[C@H](C(=O)O)c2ccc(O)cc2)C(=O)N2C(C(=O)O)=C(CSc3nnnn3C)CO[C@H]21`, the Potency result was “inactive”.

Turning to `COc1ccc2c(c1)N(C[C@@H](C)CN(C)C)c1ccccc1S2`, the Potency entry is “inactive”.

Consider `CCC(=O)[C@@]1(C)[C@H](C)C[C@@H]2[C@@H]3CCC4=CC(=O)C=C[C@@]4(C)[C@H]3[C@H](O)C[C@]21C`, for which the Potency result was “inactive”.

On to `CCC(C)(C)C(=O)O[C@@H]1C[C@H](C)C=C2C=C[C@H](C)[C@@H](CC[C@H]3C[C@@H](O)CC(=O)O3)[C@H]21`, for which the Potency result is “inactive”.

Consider `CCN(CC)[C@@H](C)CN1c2ccccc2Sc2ccccc21`, for which the Potency entry was “inactive”.

On to `COC(=O)[C@@H]1[C@@H]2C[C@H]3c4[nH]c5cc(OC)ccc5c4CCN3C[C@@H]2C[C@H](OC(=O)/C=C\c2cc(OC)c(OC)c(OC)c2)[C@H]1OC`, for which the Potency result was “inactive”.

For `CC=C(/C(=C/C)c1ccc(O)cc1)c1ccc(O)cc1`, the Potency entry was “inactive”.

Take `CC1(C)S[C@@H]2[C@H](NC(=O)[C@@H](N)c3ccccc3)C(=O)N2[C@H]1C(=O)O[C@H]1OC(=O)c2ccccc21`: the Potency result is “inactive”.

The test system of another experiment is GB4. The experiment is described as above. To be noted: P. falciparum in erythrocytes, SYBR Green DNA, 72 h; series mostly up to 12.8 µM. Put shortly:
as §1
For `COc1cc(N[C@@H](C)CCCN)c2ncccc2c1`, the Potency is 809 nM (active).

With `C=Cc1c(C)c2cc3nc(cc4[nH]c(cc5nc(cc1[nH]2)C(C)=C5CCC(=O)O)c(CCC(=O)OC)c4C)[C@@]1(C)C3=CC=C(C(=O)OC)[C@H]1C(=O)OC` (tested in a mixture with another compound), the Potency is 12000 nM (active).

Regarding `CO[C@]1(NC(=O)[C@H](C(=O)O)c2ccc(O)cc2)C(=O)N2C(C(=O)O)=C(CSc3nnnn3C)CO[C@H]21`, the Potency result is “inactive”.

For the molecule `CCC(=O)[C@@]1(C)[C@H](C)C[C@@H]2[C@@H]3CCC4=CC(=O)C=C[C@@]4(C)[C@H]3[C@H](O)C[C@]21C`, the Potency result was “inactive”.

Turning to `CCN(CC)[C@@H](C)CN1c2ccccc2Sc2ccccc21`, the Potency is 5730 nM (active).

Turning to `COC(=O)[C@@H]1[C@@H]2C[C@H]3c4[nH]c5cc(OC)ccc5c4CCN3C[C@@H]2C[C@H](OC(=O)/C=C\c2cc(OC)c(OC)c(OC)c2)[C@H]1OC`, the Potency was 5100 nM (active).

Take `CC=C(/C(=C/C)c1ccc(O)cc1)c1ccc(O)cc1`: the Potency result was “inactive”.

Consider `CC1(C)S[C@@H]2[C@H](NC(=O)[C@@H](N)c3ccccc3)C(=O)N2[C@H]1C(=O)O[C@H]1OC(=O)c2ccccc21`, for which the Potency entry was “inactive”.
